Compound activity as filed in PubChem.
FBW7 act = FBW7 E3 ligase activators, primary screen, biochemical, AlphaScreen, human; AlphaScreen FBW7–phospho-cyclin E peptide binding, activator screen; normalized activity (activation), % at 26.1 µM; 0.13% of 650,000 active; AID 1259310, 2017; in the data active = normalized activity above about 1.9%;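 note: purified mutant Fbw7 with reduced substrate affinity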
Target sequence (Q969H0 whole entry, looked up): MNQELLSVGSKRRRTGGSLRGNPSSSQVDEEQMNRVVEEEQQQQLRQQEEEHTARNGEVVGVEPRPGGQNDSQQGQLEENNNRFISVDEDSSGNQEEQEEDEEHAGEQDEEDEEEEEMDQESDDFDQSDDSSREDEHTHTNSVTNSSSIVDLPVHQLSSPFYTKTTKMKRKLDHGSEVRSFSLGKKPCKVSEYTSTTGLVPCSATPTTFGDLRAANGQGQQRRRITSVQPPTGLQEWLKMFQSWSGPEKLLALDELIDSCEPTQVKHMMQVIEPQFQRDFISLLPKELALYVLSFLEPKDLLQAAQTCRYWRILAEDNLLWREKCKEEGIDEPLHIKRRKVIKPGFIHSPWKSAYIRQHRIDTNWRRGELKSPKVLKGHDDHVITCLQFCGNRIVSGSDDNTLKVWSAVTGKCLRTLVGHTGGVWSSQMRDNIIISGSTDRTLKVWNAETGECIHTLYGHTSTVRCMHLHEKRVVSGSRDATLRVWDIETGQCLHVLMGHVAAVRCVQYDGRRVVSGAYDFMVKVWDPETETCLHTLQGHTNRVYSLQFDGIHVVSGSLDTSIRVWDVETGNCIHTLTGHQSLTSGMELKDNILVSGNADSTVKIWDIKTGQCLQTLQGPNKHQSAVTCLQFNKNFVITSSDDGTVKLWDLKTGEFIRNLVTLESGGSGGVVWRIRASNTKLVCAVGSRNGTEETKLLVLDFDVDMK
TEAD-YAP block = TEAD-YAP interaction inhibition, primary screen, TEAD-YAP interaction inhibitor project, luminescence, HEK-TIYL cells. TEAD-Gal4/YAP UAS-luciferase luminescence. inhibition, % at 9.12 µM. 1.4% of 640,000 active; in the data active = inhibition above about 32%;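 note: 0% = median of test compound wells and 100% = reference inhibitor wells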
GPR151 activ = activators of human GPR151, primary screen, cell-based, PathHunter beta-arrestin, luminescence | 1% of 650,000 active | G-protein coupled receptor 151 (Homo sapiens), Q8TDV0 | PathHunter beta-arrestin GPR151 cells | activation, % at 11.2 µM | AID 1508602, 2020; in the data active = activation above about 4.9%;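 note: 0% = median of compound wells and 100% = cells with positive control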
MITF inh = MITF inhibitors, primary screen, biochemical, AlphaScreen, human; AlphaScreen MITF homodimerization, bead proximity signal; inhibition, % at 2.6 µM; 0.91% of 650,000 active; AID 1259374, 2018; in the data active = inhibition above about 50%;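 note: 0% = vehicle wells with protein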
GPR151 confirm = GPR151 activators, triplicate retest, confirmation, cell-based, PathHunter beta-arrestin, luminescence | shares compounds with GPR151 activ | GPR151 PathHunter beta-arrestin cells, 90 min; % of EA-reagent control over plate median | activation, % at 11.2 µM | 6,700 tested, under 10 active | AID 1508609, 2020;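 active = mean percent activation across replicates above the confirmation screen cutoff of 4.91%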
GPR119 ag = GPR119 activators in beta-arrestin cells, counter-screen for GPR151 activator project, cell-based, PathHunter beta-arrestin, luminescence, triplicate; shares compounds with GPR151 activ; 90 min; 0 = compound-well median, 100 = enzyme-acceptor control; activation, % at 11.2 µM; 0.3% of 6,700 active; AID 1508611, 2020;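 active = mean percent activation in the counterscreen above 29.09%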;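 note: counterscreen on off-target GPR119 to flag nonselective hits from the GPR151 activator screen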
* hit, by the source's call; . = no result shown; ! = a repeat was not active. Compounds with a hit are over-represented: about 3.5% of the library has one in this group of screens.

SMILES	FBW7 act	TEAD-YAP block	GPR151 activ	MITF inh	GPR151 confirm	GPR119 ag
CC1Oc2ccccc2C=C1C1/C(=C(\O)c2ccccc2)C(=O)C(=O)N1CCCN(C)C (stereo not drawn)	-0.1	4.0	12.3*	-3.0	1.1	-2.9
O=C(O)COc1ccc(/C=C2\NC(=O)N(Cc3ccc(Cl)cc3)C2=O)cc1I	-0.2	0.7	0.0	3.1	.	.
CCCNc1nc(Nc2ccc3ncccc3c2)ncc1C	0.1	-6.5	-0.9	2.6	.	.
COc1ccccc1NC(=O)CN(C)S(=O)(=O)c1ccccc1	0.1	0.9	-0.5	-29.6	.	.
CN(Cc1nccs1)C(=O)CN1Cc2ccccc2OC(c2ccccc2F)C1 (stereo not drawn)	1.2	2.1	6.6*	2.7	1.4	12.0
CCCNS(=O)(=O)c1ccc(F)c(C(=O)Nc2cc(Cl)ccc2OC)c1	0.7	-10.3	5.8*	8.0	-1.0	-2.0
CCN(CC)CCN(C(=O)c1ccc(F)cc1)c1nc2ccccc2s1	-0.1	-12.7	-0.1	-5.8	.	.
O=C(NC1CCCCC1)N1CCC(c2nnc(-c3ccco3)o2)CC1	0.0	-4.7	-1.2	-7.9	.	.
CCC(=O)Nc1nnc(SCC(=O)Nc2ccc(Cl)c(Cl)c2)s1	0.3	3.5	8.9*	3.4	0.0	6.2
CN(C)c1ccc(C(=S)N2CCOCC2)cc1	0.0	-0.3	9.7*	-3.3	0.4	-7.1
CC12C=CC(C)(O1)C1C(=O)N(c3ccc(-c4ccccc4)cc3)C(=O)C12 (stereo not drawn)	-0.1	-2.7	5.7*	-13.1	-1.0	-14.8
Cc1onc(-c2ccccc2)c1C1=N/C(=C\c2ccccc2Cl)C(=O)O1	0.0	-5.1	-0.2	-3.3	.	.
O=C(NCCc1ccc(Cl)cc1)C(=O)NCc1ccccc1	0.4	5.4	7.4*	9.4	0.0	16.5
C(/C=C/c1ccccc1)=N/N1CCN(c2ccccc2)CC1	0.2	-19.1	4.9*	16.4	-1.7	-9.8
O=[N+]([O-])c1ccccc1N/N=C/c1ccccc1O	-0.1	-2.2	0.0	-42.5	.	.
C/C(=C/C(=O)c1ccc(Cl)cc1)Nc1cccc(O)c1	0.1	-9.1	5.8*	12.0	-0.7	-9.6
COC(=O)c1ccccc1NC(=O)CSc1n[nH]c(-c2ccccc2)n1	0.7	4.1	5.0*	11.3	-1.4	-13.1
CCn1cc(Br)c(C(=O)Nc2cccc(SC)c2)n1	0.1	-25.2	6.4*	-2.4	-0.1	-7.4
O=C(NCCc1ccc(O)cc1)c1ccc2nc(Nc3ccc(-n4ccnc4)cc3)sc2c1	0.1	3.1	1.6	2.3	.	.
O=C(N/N=C/c1ccccc1O)c1cccc(Br)c1	0.0	-13.0	-0.3	9.2	.	.
CCC(C(=O)Nc1ccccc1N1CCOCC1)c1ccccc1 (stereo not drawn)	0.0	-2.3	3.1	-1.5	.	.
O=C(C1CCC(Cn2c(=S)[nH]c3ccccc3c2=O)CC1)N1CC=C(c2ccccc2)CC1 (stereo not drawn)	1.0	-6.2	0.4	7.3	.	.
Cc1ccc(Sc2cc(C(=O)NC3CCC(C)CC3)c3ccccc3n2)cc1 (stereo not drawn)	0.1	-3.0	0.5	4.2	.	.
O=C(CSc1nc(Nc2ccc(F)c(F)c2)c2ccccc2n1)c1ccc(F)cc1	0.1	13.2	5.1*	4.7	-0.9	0.4
O=C(Nc1ccc(I)cc1)C1CC(=O)N(Cc2ccccc2)C1 (stereo not drawn)	1.0	3.2	4.6	13.7	.	.
SMILES	FBW7 act	TEAD-YAP block	GPR151 activ	MITF inh	GPR151 confirm	GPR119 ag
Cc1c(Cl)cccc1NC(=O)C(=O)NCC(O)c1ccccc1 (stereo not drawn)	-0.1	-6.0	7.3*	-1.6	-0.2	10.1
Cc1ccc(CN(CC(=O)O)S(=O)(=O)c2ccc(Cl)cc2)cc1	-0.1	-6.8	1.0	-11.2	.	.
CCOC(=O)C1=C(C)NC2=C(C(=O)C(C(=O)OC)C(C)C2)C1c1ccccc1OC(C)C (stereo not drawn)	0.2	-8.7	5.2*!	-4.2	1.0	4.8
COc1ccc(N2C(=O)NC3CC2(C)Oc2c(OC)cccc23)c(OC)c1 (stereo not drawn)	-0.1	12.3	6.7*	7.3	2.1	11.3
Cc1nnc(SCC(=O)N2CCCC2)n(N)c1=O	0.7	4.7	5.5*	12.9	0.2	11.6
Cc1cc(C(=O)CCl)c(C)n1Cc1ccco1	0.1	5.4	-1.5	33.3	.	.
CC(=O)COc1ccc2c(C(F)(F)F)cc(=O)oc2c1	0.1	4.0	-1.3	-23.3	.	.
COc1cc(Br)cc(/C=N\NC(=O)c2ccc(Br)cc2)c1O	-0.3	11.6	0.3	21.1	.	.
O=C(N/N=C/c1cccc(Cl)c1)c1cccs1	0.2	-52.8	-2.2	12.3	.	.
CC(=O)Nc1ccc(C(=O)NCc2ccco2)cc1	0.0	17.9	3.5	11.0	.	.
COc1c(S(=O)(=O)N2CCCCCC2)ccc(Cl)c1Cl	-0.1	-14.6	-0.7	-9.2	.	.
CC(=O)Nc1ccc(-c2nc3ccc(NC(C)=O)cc3s2)cc1	0.6	-49.9	2.3	-15.3	.	.
COc1cccc(NC(=O)C(=O)NCc2cccnc2)c1	0.1	-49.2	-0.2	3.3	.	.
COc1ccc(Br)cc1C(=O)N/C(=C\c1ccc([N+](=O)[O-])cc1)C(=O)Nc1cccc(C)c1	0.1	-7.0	-0.2	-0.9	.	.
O=C(O)c1cc([N+](=O)[O-])cc([N+](=O)[O-])c1N1CCN(CCO)CC1	0.2	8.0	5.3*	17.1	0.8	7.5
CC1CCN(C(=O)C2CCC(CNc3c(N4CCC(C)CC4)c(=O)c3=O)CC2)CC1 (stereo not drawn)	0.1	-3.9	-1.4	-9.7	.	.
CCc1nccn1S(=O)(=O)c1ccc(OC)c2ccccc12	0.0	3.9	6.8*	-466.4	-0.1	1.8
CC(=O)Nc1nnc(SCC(=O)Nc2cccc(Cl)c2C)s1	-0.1	8.7	8.7*	-1.3	-0.8	-10.1
O=C(/C=C/c1cccc(Cl)c1)Nc1ccncc1	0.0	-26.1	23.6*	0.6	0.3	-9.1
Cc1ccc(N2C(=O)C3CCCCC3C2=O)cc1F (stereo not drawn)	0.2	12.1	8.1*	13.9	0.2	2.4
Cc1cccc(C(=O)Oc2ccc(C)c(C)c2)c1	0.0	1.8	0.5	-22.2	.	.
CCCNS(=O)(=O)c1ccc2[nH]c3c(c2c1)CCCC3	-0.2	4.7	2.0	3.6	.	.
